Inhibition data for 86 compounds are collected here from PubChem BioAssay AID686964 (The Scripps Research Institute Molecular Screening Center, 2013).

Each structure is given as a SMILES string. “And” between values parts separate entries of the source, which are not always exact repeats. Equal values may be shown once. In all, about 370,000 compounds went through this assay and about 1,100 (0.3%) were called active. Rule as the data show it: active = inhibition above about 13%; inactive = the rest. What follows is part of a selection rich in actives, with near analogues and random picks from the rest.

This experiment deals with Methyl-CpG-binding domain protein 2 (Homo sapiens) (UniProt Q9UBB5). Nature of the experiment: MBD2-DBD methyl-oligonucleotide interaction blockers – biochemical, TR-FRET, DNA-binding domain, human, primary screen (AID 686964). The note with it: MBD2 binding to methylated oligonucleotide, at 4.4 µM, hits give high values. (In general: In TR-FRET formats the signal depends on donor and acceptor labels being close together.)
Methyl-CpG-binding domain protein 2 (Homo sapiens), sequence (Q9UBB5 whole entry, looked up, the tested form may be a part): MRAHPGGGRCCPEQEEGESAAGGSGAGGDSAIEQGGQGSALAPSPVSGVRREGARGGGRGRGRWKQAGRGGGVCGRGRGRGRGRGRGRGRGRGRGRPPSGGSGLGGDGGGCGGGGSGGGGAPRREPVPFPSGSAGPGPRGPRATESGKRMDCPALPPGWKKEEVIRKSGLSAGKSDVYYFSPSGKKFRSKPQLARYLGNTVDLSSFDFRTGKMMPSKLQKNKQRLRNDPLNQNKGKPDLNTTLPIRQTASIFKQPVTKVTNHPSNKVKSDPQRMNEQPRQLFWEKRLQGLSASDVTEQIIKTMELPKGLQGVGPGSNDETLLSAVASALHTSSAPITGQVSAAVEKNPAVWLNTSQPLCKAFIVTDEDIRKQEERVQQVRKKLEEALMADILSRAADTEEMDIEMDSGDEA
A word on the inhibition: it is the change of the read-out against control, counted positive when it falls. As to `CCCC[C@H](C(=O)N(CC)c1ccccc1)[C@@H](O)c1ccc2ccccc2c1`, the inhibition was -3.72% (inactive).

Consider `CNC(=O)Nc1cc(C(C)(C)C)no1`, for which the inhibition was 3.32% (inactive).

Take `Cc1ccc(OCc2nnc(SC/C=C/c3ccccc3)n2Cc2ccco2)cc1`: the inhibition is -3.87% (inactive).

As to `Cc1cc(Cl)ccc1N1C(=O)CC(SCCC(=O)O)C1=O` (stereo unspecified), the inhibition is 2.13% (inactive).

On to `CCOC(=O)c1ccc(-n2c(CCC(=O)O)ccc2-c2ccccc2)cc1`, for which the inhibition is 14.6% (active).

For the compound `Cc1ccc(-c2nc3c(Cl)cc(C(F)(F)F)cn3c2Cc2cccc(Cl)c2)cc1`, the inhibition was -2.87% (inactive).

For the compound `CCc1noc(C)c1C(=O)N1CCN(S(=O)(=O)c2cccc(C(F)(F)F)c2)CC1`, the inhibition was -5.25% (inactive).

Regarding `CN(CCc1ccccc1)C(=O)Cn1nc(-c2ccccc2)ccc1=O`, the inhibition is -0.03% (inactive).

Regarding `CCOC(=O)CCP(=O)(O)C(O)(c1ccccc1)c1ccccc1`, the inhibition is 28.3% (active).

In the case of `CCCNc1ncnc2sc(C)c(C)c12`, the inhibition was 1.28% (inactive).

For the compound `CN1C(=O)CN2CCc3ccccc3C2c2cc(Cl)ccc21` (stereo unspecified), the inhibition was -5.25% (inactive).

`Cn1cnnc1Sc1ccc(CN2CCN(C3CCCC3)C(CCO)C2)o1` (stereo unspecified): the inhibition was -4.49% (inactive).

Consider `O=C(NCCc1c[nH]c2ccccc12)OCc1cn(-c2c(F)cccc2F)nn1`, for which the inhibition is -6.28% (inactive).

On to `CCC(=O)c1c(CC)c2n3c1=CC[C@H]3CC(Br)C=2` (stereo partly specified), for which the inhibition was 1.67% (inactive).

As to `CN1[C@H](Cc2ccccc2)COc2cccc(N3CCSCC3)c2S1(=O)=O`, the inhibition was 3.96% (inactive).

`CC(C)(C)NC(=O)COC(=O)c1cc(Cl)ccc1[N+](=O)[O-]`: the inhibition was -1.21% (inactive).

Take `COc1ccc(CCNC(=O)CN(c2ccccc2)S(=O)(=O)c2ccccc2)cc1`: the inhibition is 2% (inactive).

Consider `CCCN(CC(=O)NC(=O)NC1CCCCC1)CC(=O)Nc1cc(Cl)ccc1Cl`, for which the inhibition is -5.45% (inactive).

Turning to `CC(C)c1nc(CNC(=O)CC2C(=O)NCCN2Cc2cccc(F)c2F)cs1` (stereo unspecified), the inhibition is 24.3% (active).

On to `O=C(c1n[nH]c2c1CCC2)N1CCCC(Nc2cccc(F)c2)C1` (stereo unspecified), for which the inhibition is 14.7% (active).

As to `CCOC(=O)c1ccccc1NC(=O)COC(=O)CCC(=O)N1CCOCC1`, the inhibition is 3.48% (inactive).

Consider `CN(C)Cc1cn(-c2ccc(-c3noc4c3C(=O)N(CC(=O)N3CCOCC3)CC4)cc2)nn1`, for which the inhibition was -2.86% (inactive).

For `O=C(CSc1nc2ccccc2nc1N1CCCCC1)N1CCN(S(=O)(=O)c2cccc([N+](=O)[O-])c2)CC1`, the inhibition was -6.32% (inactive).

`COc1ccc(OCc2cc(C(=O)NCC3(C)COC3)no2)c(Cl)c1`: the inhibition is 17.4% (active).

Take `O=C1NC(=O)C(c2ccc(Cl)cc2)N1` (stereo unspecified): the inhibition was 0.89% (inactive).

Take `CCC(=O)Nc1ccc2c(c1)C(=O)N(C)[C@@H]1CC[C@@H](CC(=O)NCCc3ccccc3)O[C@H]1CO2`: the inhibition was -1.77% (inactive).

As for `CCOC(=O)N1CCN(C(=O)C[C@H]2C[C@@]3(C(=O)OC)C(=C[C@H](C4CCCC4)O[C@@H]3C)N(Cc3ccccc3)C2=O)CC1`, the inhibition was -8.2% (inactive).

`COc1ccc(-c2noc(CCCC(=O)NC3CCCC3)n2)cc1OC`: the inhibition is -2.51% (inactive).

Take `COCCNC(=O)c1cc2c(Br)ccc(Br)c2nc1N`: the inhibition is 1.97% (inactive).

Consider `CC(C)(C)C1C/C(=C/c2ccco2)C(=O)/C(=C/c2ccco2)C1` (stereo unspecified), for which the inhibition is 72% (active).

On to `CCC(NC(=O)C1C2C=CC3(CN(Cc4ccccc4)C(=O)C13)O2)c1ccccc1` (stereo unspecified), for which the inhibition was 0.25% (inactive).

With `CCN(C(=O)[C@@H](C1CC1)[C@@H](O)c1ccc2ccccc2c1)c1ccccc1`, the inhibition was 3.52% (inactive).

As for `Cc1ccc(CNC(=O)CC(NC(=O)c2ccccc2)c2ccccc2)cc1` (stereo unspecified), the inhibition is -3.58% (inactive).

As to `Cc1c(CC(=O)N2CCN(C(=O)C3COc4ccccc4O3)CC2)c(=O)oc2c(O)c(O)ccc12` (stereo unspecified), the inhibition is 13.6% (active).

With `CNC(=O)C[C@H]1C(=O)N(c2ccc(OC)cc2)C[C@@H]1Cc1ccccc1`, the inhibition is 13.2% (active).

For the compound `COc1ccccc1C(=O)Nn1cnnc1`, the inhibition was 3.63% (inactive).

In the case of `CCOc1cc(-c2noc(CCC(=O)N3CCOCC3)n2)ccc1OC`, the inhibition is -5.56% (inactive).

Regarding `O=C1CC[C@@]23CCCN2C(=O)CCC[C@H]3[C@H]1Cc1ccccc1`, the inhibition is 1.8% (inactive).

Take `CC(CCN1CCC(C(O)(c2ccccc2)c2ccccc2)CC1)Oc1ccc([N+](=O)[O-])cc1Cl` (stereo unspecified): the inhibition is 1.05% (inactive).

For the compound `CCOc1nc(OCC)nc(-n2cc(-c3ccccc3)nn2)n1`, the inhibition is -0.3% (inactive).

In the case of `Cc1cc(NCCc2c[nH]c3ccccc23)ccc1Oc1cccnc1`, the inhibition was -2.55% (inactive).

For the compound `COC(=O)c1ccc(CSc2nncn2N)cc1`, the inhibition was 48.3% (active).

On to `Cc1ccc(C)c(NC(=O)c2ccc(OC(=O)c3ccco3)cc2)c1`, for which the inhibition is 19.6% (active).

Regarding `CNC(=O)C[C@H]1C(=O)N(Cc2ccccc2)C[C@@H]1CSC`, the inhibition is 3.38% (inactive).

Take `CCOc1ccc(S(=O)(=O)N2CCC(C(=O)NCc3ccccn3)CC2)cc1Cl`: the inhibition was -0.81% (inactive).

For `O=C(c1ccc(F)cc1)c1c[nH]c(C(=O)NCc2cccnc2)c1`, the inhibition was 4.31% (inactive).

As for `O=C(c1ccc(C(F)(F)F)cc1)N1CCC(=O)N([C@H](COCc2ccccc2)Cc2ccccc2)CC1`, the inhibition was 3% (inactive).

As for `Cc1ccc(CN2CCNC(=O)C2CC(=O)NCc2csc(C(C)C)n2)cc1` (stereo unspecified), the inhibition is 0.13% (inactive).

With `CN(C)CCNC(=O)Cc1ccc([N+](=O)[O-])cc1`, the inhibition was -0.79% (inactive).

Consider `COc1ccc(Cl)cc1NC(=O)CN(C)Cc1ccc(OC)c(OC)c1`, for which the inhibition is 0.39% (inactive).

On to `C=CC1=C(C(=O)O)N2C(=O)[C@@H](NC(=O)/C(=N/OCC(=O)O)c3csc(N)n3)[C@H]2SC1`, for which the inhibition is 73.1% (active).

In the case of `Brc1ccc(-c2n(-c3ccccn3)c3ccccc3[n+]2-c2ccccn2)cc1`, the inhibition is 27.6% (active).

With `CCn1c(SCC(=O)Nc2ccc(Br)cc2)nc2sc3c(c2c1=O)CCN(C)C3`, the inhibition is 0.05% (inactive).

As for `Cc1cc2c(nc1C)CCCN2C`, the inhibition was -0.93% (inactive).

In the case of `COc1ccc(-c2ccc(CCC(=O)O)n2NC(=O)c2ccc(C(C)(C)C)cc2)cc1`, the inhibition is -1.3% (inactive).

On to `C=C1c2c(Cl)ccc(O)c2C(O)=C2C(=O)[C@]3(O)C(O)=C(C(N)=O)C(=O)[C@@H](N(C)C)[C@@H]3[C@@H](O)C12` (stereo partly specified), for which the inhibition is 27.8% (active).

`CSc1ccc(CNCCN2CCOCC2)cc1`: the inhibition is 2.47% (inactive).

Turning to `Cc1ccc(Cc2cnc(N)s2)o1`, the inhibition is 19.8% (active).

As to `CN[C@H]1C[C@H]2c3cc(N4CCOCC4)ccc3CCN2C[C@H]1[C@H](C)O`, the inhibition was -5.62% (inactive).

Take `C[C@@H]1ON(C)[C@H]2C[C@H]3c4cc(N5CCOCC5)ccc4CCN3C[C@@H]12`: the inhibition is -5.34% (inactive).

Consider `O=P(c1cccs1)(c1cccs1)c1cccs1`, for which the inhibition is 0.79% (inactive).

With `CCC(=O)Nc1cccc(C2=NOC3(C2)C[C@@H](C(N)=O)N(C(=O)c2cc([N+](=O)[O-])cc([N+](=O)[O-])c2C)C3)c1` (stereo partly specified), the inhibition is -0.08% (inactive).

With `CCOC(=O)c1sc(NC(=O)CCN2CCOCC2)c(C(=O)OCC)c1C`, the inhibition was 28.4% (active).

As for `O=C(c1c[nH]c2ccccc12)N1CCC(Oc2cccnc2)CC1`, the inhibition is -6.13% (inactive).

For `C[C@H](O)[C@@H]1C(=O)N2CCc3c([nH]c4c(-c5ccc6c(c5)OCO6)cccc34)[C@@H]2C[C@@H]1N(C)C(=O)c1ccco1`, the inhibition was -2.04% (inactive).

Turning to `C/C=C/c1ccc(OCCCCN2CCC(C)CC2)c(OC)c1`, the inhibition was -2.18% (inactive).

As for `C=CS(=O)(=O)N(Cc1nnn(Cc2ccccc2)c1Br)[C@H](C(=O)OC)C(C)C`, the inhibition was -4.08% (inactive).

On to `CCCCC(=O)N[C@@H]1CC[C@@]23CCCN2C(=O)CCC[C@H]3[C@H]1C`, for which the inhibition was -0.72% (inactive).

As for `COc1ccccc1OCC(=O)Nc1c2c(nn1-c1ccc(F)cc1)CS(=O)(=O)C2`, the inhibition is -1.49% (inactive).

As for `Oc1ccc(/C=C/c2c(F)cccc2F)c2cccnc12`, the inhibition is -0.79% (inactive).

Consider `CN(C)CCNC(=O)c1ccc(Cl)c2cc3ccccc3nc12`, for which the inhibition is 51.2% (active).

In the case of `Cc1ccc(C(=O)Nc2ccc3c(c2)OCO3)cc1S(=O)(=O)N1CCCCC1`, the inhibition is 13.4% (active).

For the compound `COC(=O)c1ccc2nc(-c3ccccc3)c(Cc3ccc(OC)cc3C)n2c1`, the inhibition is 10.6% (inactive).

Consider `CCOC(=O)C1C(=O)NCC1c1ccccc1` (stereo unspecified), for which the inhibition is -0.38% (inactive).

With `COc1ccccc1C(=O)NCC(=O)OCC(=O)NNC(=O)c1ccc(Br)cc1`, the inhibition is -6.8% (inactive).

Consider `CCOC(=O)[C@]12CCCC=C1N(CCCOC)C(=O)[C@@H]2CC(=O)N1CCOCC1`, for which the inhibition was -0.28% (inactive).

Take `CC(C)C(C#CC1CC1)N(Cc1ccc2c(c1)OCO2)C(N)=NC(=O)/C=C/c1cccc(C(F)(F)F)c1` (stereo unspecified): the inhibition was -0.7% (inactive).

On to `CCOc1cc(NC(=O)c2ccccc2C(=O)O)c(OCC)cc1NC(=O)c1ccccc1F`, for which the inhibition was 0.6% (inactive).

Take `Cc1c(NS(=O)(=O)c2cc(C(=O)NCCc3ccc(F)cc3)cc(Cl)c2Cl)c(=O)n(-c2ccccc2)n1C`: the inhibition is 26.3% (active).

Turning to `CCOc1ccc(N(CC(=O)NCCc2ccc(F)cc2)S(=O)(=O)c2ccccc2)cc1`, the inhibition is 4.6% (inactive).

On to `COc1ccc(CNC(=O)C2CCC(CNc3c(N4CCOCC4)c(=O)c3=O)CC2)cc1` (stereo unspecified), for which the inhibition is -0.13% (inactive) and -5.05% (inactive).

Take `CCOC(=O)c1c(NC(=O)CCCN2CCOCC2)sc2c1CC(C)(C)OC2`: the inhibition is 0.1% (inactive).

As for `Nc1ncnc2c1ncn2[C@@H]1O[C@H](C(=O)N[C@@H](CCc2ccccc2)C(=O)N2CCCN(Cc3cccs3)CC2)[C@@H](O)[C@H]1O`, the inhibition was 1.63% (inactive).

In the case of `Cc1ccc(S(=O)(=O)Cn2nnnc2CN2CCN(Cc3ccc4c(c3)OCO4)CC2)cc1`, the inhibition is 0.18% (inactive).

For the compound `CCCC1CCC2(CCCN2CCOC(=O)NCc2ccccc2)CC1` (stereo unspecified), the inhibition was 3.95% (inactive).

`CCOc1ccccc1CN1CCN(C2CCC2)CC1CCO` (stereo unspecified): the inhibition was -1.77% (inactive).
